# Source: PubChem BioAssay (Tox21)
# Where “and” joins values, the source holds several entries; their conditions need not be identical. Identical values can stand only once. A number with no mark means an inactive call. Records with an inconclusive call do not appear. Where a call stands in place of a potency, no number is given. Calls of active or inactive are those of the source. Unless noted, calls follow the shape of the dose curve; as a rule, active = well fitted curve in the direction sought with a large enough effect in the repeat runs; inconclusive = weak or mixed curves; inactive = no such curve, though single readings can be large; an effect the other way counts as inactive or inconclusive.
# Experiments:
# [1] = qHTS assay for small molecules that induce genotoxicity in human embryonic kidney cells expressing luciferase-tagged ATAD5 (AID 651632); also: nearly all actives have a fitted effect of over 15% in size
# Outline: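 Cells were seeded at 2,000 per well, dosed with compound, and incubated 16 hr at 37C in 5% CO2. Luciferase activity was then quantified after a 30 min room-temperature incubation with Amplite.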
# [2] = qHTS assay for small molecule agonists of the p53 signaling pathway - cell viability (AID 651633; calls by dose curve; also: nearly all actives have a fitted effect of over 30% in size; also: potency is read from the fitted curve at half-maximal effect)
# Outline: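 p53RE-bla cells were treated with compound for 16 hours at 37 C. Cytotoxicity was then measured as CellTiter-Glo luminescence after 30 min at room temperature.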
# [3] = qHTS assay for small molecules that induce genotoxicity in human embryonic kidney cells expressing luciferase-tagged ATAD5 - cell viability (AID 651634; calls by dose curve; also: nearly all actives have a fitted effect of over 25% in size)
# Outline: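 Cells (HEK293T, luciferase-tagged ATAD5) are seeded at 2,000 per well, dosed with compound or DMSO vehicle, and incubated 15.5 hr at 37C and 5% CO2. CellTiter-Fluor is added for 30 min before fluorescence is measured.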
# [4] = qHTS assay for small molecule disruptors of the mitochondrial membrane potential - cell viability (AID 720634; calls by dose curve;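 also: human HepG2 liver cancer cells; series mostly up to about 83 µM; nearly all actives have a fitted effect of over 20% in size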)
# Outline: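 Cytotoxicity was measured by ATP quantitation in HepG2 wells that had first been treated with compound for 1 hr and stained with m-MPI dye; CellTiter-Glo incubation was 30 min at room temperature.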
# [5] = qHTS assay for small molecule disruptors of the mitochondrial membrane potential (AID 720635); also: potency is read from the fitted curve at half-maximal effect
# Outline: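 HepG2 cells exposed to compound 1 hr at 37C, then Mito-MPS dye 30 min. Ratio read of aggregate (540/590 nm) versus monomer (490/535 nm) fluorescence.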
# [6] = qHTS assay to test for compound auto fluorescence at 590 nm (red) in HepG2 cells (AID 720674)
# Outline: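 Seeding: 2,000 HepG2 cells/well, MEM/10% FBS, overnight 37 C. Dosing: compound vs DMSO. Incubation: 1 hr, 37 C, 5% CO2. Read: fluorescence 540 ex/590 em, Rose Bengal sodium as red reference.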
# [7] = qHTS assay to test for compound auto fluorescence at 535 nm (green) in HepG2 cells (AID 720675)
# [8] = qHTS assay to test for compound auto fluorescence at 590 nm (red) in HEK293 cells (AID 720679)
# Outline: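 Using HEK293 cells at 2,000 per well, the screen added 23 nL of each compound after cell attachment and incubated overnight (37C, 5% CO2). The plate reader then captured red-label fluorescence, Ex/Em 540/590nm.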
# [9] = qHTS assay to test for compound auto fluorescence at 535 nm (green) in HEK293 cells (AID 720680)
# [10] = qHTS assay to test for compound auto fluorescence at 460 nm (blue) in HEK293 cell free culture (AID 720681)
# Outline: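 Compounds were added to cell-free DMEM with 10% FBS and fluorescence read directly. The blue channel used 405 nm excitation and 460 nm emission, with triamterene as the reference fluorophore.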
# [11] = qHTS assay to test for compound auto fluorescence at 535 nm (green) in HEK293 cell free culture (AID 720682)
# Outline: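 Using fluorescein as calibrant, autofluorescence was quantified at 485/535 nm in cell-free DMEM containing 10% FBS after pintool addition of compound or vehicle.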
# [12] = qHTS assay to test for compound auto fluorescence at 590 nm (red) in HEK293 cell free culture (AID 720683)
# Outline: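 Cell-free wells of DMEM with 10% FBS received compound, and intrinsic fluorescence was read at excitation/emission 540/590 nm. Values expressed as equivalence to Rose Bengal sodium.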
# [13] = qHTS assay to test for compound auto fluorescence at 590 nm (red) in HepG2 cell free culture (AID 720684)
# Outline: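 Auto fluorescence equivalency versus Rose Bengal sodium, red channel Ex/Em 540/590 nm; compounds in cell-free MEM/10% FBS; DMSO vehicle control.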
# [14] = qHTS assay to test for compound auto fluorescence at 460 nm (blue) in HepG2 cell free culture (AID 720685)
# Outline: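 Cell-free plates of MEM plus 10% FBS received 23 nL compound or DMSO vehicle; blue-channel (405/460 nm) intensity scored against triamterene as reference fluorophore.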
# [15] = qHTS assay to test for compound auto fluorescence at 535 nm (green) in HepG2 cell free culture (AID 720686)
# [16] = qHTS assay to test for compound auto fluorescence at 460 nm (blue) in HepG2 cells (AID 720687)
# Outline: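 HepG2 cells in MEM with 10% FBS, attached overnight at 37 C, were exposed to compound or DMSO for 1 hr at 37 C, 5% CO2. Blue fluorescence was read at 405/460 nm, with triamterene as reference fluorophore.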
# [17] = qHTS assay for small molecule agonists of the p53 signaling pathway (AID 651631; calls by dose curve; also: nearly all actives have a fitted effect of over 15% in size; also: potency is read from the fitted curve at half-maximal effect)
# Outline: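 Stably transfected HCT-116 cells (beta-lactamase behind p53 response elements) get compounds after a 5 h settling period; 16 h later at 37 °C, FRET substrate is loaded and fluorescence read after 2 h.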
# [18] = qHTS assay to test for compound auto fluorescence at 460 nm (blue) in HEK293 cells (AID 720678)
# Outline: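 Measured: blue fluorescence (Ex 405/Em 460 nm) of compound-treated HEK293 cells, incubated overnight at 37C with 5% CO2 and scaled to triamterene equivalents.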
# [19] = biological target: Glucocorticoid receptor (Homo sapiens) (UniProt P04150); test: qHTS assay to identify small molecule agonists of the glucocorticoid receptor (GR) signaling pathway (AID 720691; active = well fitted activation curve with a large enough effect in the signal ratio in the repeat runs, not every such curve was filed as active; the % refers to the signal ratio)
# Glucocorticoid receptor (Homo sapiens), sequence (P04150 whole entry, looked up): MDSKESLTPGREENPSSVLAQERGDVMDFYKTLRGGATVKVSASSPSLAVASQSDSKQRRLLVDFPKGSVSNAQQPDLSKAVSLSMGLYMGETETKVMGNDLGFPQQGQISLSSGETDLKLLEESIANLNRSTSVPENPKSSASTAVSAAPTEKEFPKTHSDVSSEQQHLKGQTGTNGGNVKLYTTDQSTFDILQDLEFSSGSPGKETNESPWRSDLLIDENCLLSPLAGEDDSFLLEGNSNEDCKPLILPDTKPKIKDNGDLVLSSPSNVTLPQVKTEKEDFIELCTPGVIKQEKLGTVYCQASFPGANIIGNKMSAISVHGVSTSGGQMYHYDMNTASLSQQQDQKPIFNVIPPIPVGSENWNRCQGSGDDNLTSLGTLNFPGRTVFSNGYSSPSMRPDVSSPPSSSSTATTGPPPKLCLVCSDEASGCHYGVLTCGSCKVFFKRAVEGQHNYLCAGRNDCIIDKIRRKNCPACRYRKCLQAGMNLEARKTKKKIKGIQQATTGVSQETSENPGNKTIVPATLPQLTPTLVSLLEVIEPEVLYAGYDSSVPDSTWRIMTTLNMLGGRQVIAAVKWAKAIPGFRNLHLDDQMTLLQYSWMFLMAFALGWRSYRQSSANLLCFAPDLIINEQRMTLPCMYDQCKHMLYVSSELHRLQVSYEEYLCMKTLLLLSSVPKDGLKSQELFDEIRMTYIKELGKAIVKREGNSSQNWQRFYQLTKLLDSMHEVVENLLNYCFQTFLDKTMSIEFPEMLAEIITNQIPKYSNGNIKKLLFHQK
# Outline: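 Steps: seed GR-bla HeLa cells, incubate 4 h at 37 C/5% CO2; pin-transfer DMSO-dissolved compounds; incubate 18 h at 37 C; add LiveBLAzer B/G FRET substrate; after 2 h at room temperature, measure fluorescence.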
# [20] = biological target: Glucocorticoid receptor (Homo sapiens) (UniProt P04150); test: qHTS assay to identify small molecule antagonists of the glucocorticoid receptor (GR) signaling pathway (AID 720692; active = well fitted inhibition curve with a large enough effect in the signal ratio in the repeat runs, not every such curve was filed as active; the % refers to the signal ratio; also: potency is read from the fitted curve at half-maximal effect)
# Outline: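 Antagonism was scored as loss of dexamethasone-driven (5 nM final) reporter signal in HeLa cells bearing a glucocorticoid response element–beta-lactamase construct, after 18 h compound exposure at 37 C and 2 h FRET substrate loading.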
SMILES,Potency [1],Potency [2],Potency [3],Potency [4],Potency [5],outcome [6],outcome [7],outcome [8],outcome [9],Potency [10],outcome [11],outcome [12],outcome [13],Potency [14],outcome [15],Potency [16],Potency [17],Potency [18],Potency [19],Potency [20]
CCCCCC(CO)CCC (stereo not drawn),inactive,inactive,inactive,inactive,inactive,inactive,inactive,inactive,inactive,inactive,inactive,inactive,inactive,inactive,inactive,inactive,,,,
O=C(O)/C=C/c1cnc[nH]1,,inactive,inactive,inactive,inactive,inactive,inactive,inactive,inactive,inactive,,inactive,inactive,,inactive,inactive,inactive,inactive,inactive,inactive
CCCC(=O)OCC,inactive,,,,,inactive,,inactive,inactive,inactive,,inactive,inactive,inactive,inactive,inactive,inactive,inactive,inactive,inactive
O=C(O)Cc1cc(I)c(Oc2ccc(O)c(I)c2)c(I)c1,,3.59 µM (active) and 43.3 µM (active),inactive,inactive,68.6 µM (active),inactive,inactive,inactive,inactive,inactive,inactive,inactive,inactive,inactive,inactive,inactive,4.52 µM (active) and 24.3 µM (active),inactive,inactive,9.1 µM (active) and 3.47 µM (active)
O=C(O)Cc1sc(-c2ccccc2)nc1-c1ccc(Cl)cc1,inactive,,,inactive,24.8 µM (active) and 23.7 µM (active) and 26.6 µM (active),inactive,inactive,inactive,inactive,inactive,,inactive,inactive,inactive,inactive,inactive,inactive,inactive,inactive,
CCCc1ccccc1,inactive,,inactive,,,inactive,,inactive,inactive,inactive,,inactive,inactive,inactive,inactive,inactive,inactive,,inactive,inactive
CN1CCC(=C2c3ccccc3CCc3sccc32)CC1,inactive,inactive,inactive,inactive,,inactive,inactive,inactive,inactive,inactive,inactive,inactive,inactive,inactive,inactive,inactive,,inactive,inactive,
ClC(Cl)(Cl)c1ccc(C(Cl)(Cl)Cl)cc1,inactive,inactive,inactive,inactive,13.5 µM (active),inactive,inactive,inactive,inactive,inactive,inactive,inactive,inactive,inactive,inactive,inactive,,inactive,inactive,
CN(C(=O)CCCOc1ccc2[nH]c(=O)ccc2c1)C1CCCCC1,,inactive,inactive,,,inactive,,inactive,inactive,inactive,inactive,inactive,inactive,inactive,inactive,inactive,inactive,,inactive,inactive
CC(C)c1ccc2c(C(C)C)cc(C(C)C)c(S(=O)(=O)O)c2c1,inactive,inactive,inactive,inactive,inactive,inactive,inactive,inactive,inactive,inactive,inactive,inactive,inactive,,inactive,inactive,,inactive,,
Cc1ccccn1,,,inactive,inactive,inactive,inactive,inactive,inactive,inactive,inactive,inactive,inactive,inactive,,,inactive,inactive,inactive,,inactive
Cc1occc1S,inactive,inactive,inactive,inactive,inactive,inactive,inactive,inactive,inactive,inactive,inactive,inactive,inactive,,,inactive,,inactive,inactive,inactive
CCOc1ccc2[nH]cc(C(=O)NCc3ccccc3)c(=O)c2n1,inactive,inactive,inactive,inactive,8.63 µM (active),inactive,inactive,inactive,inactive,inactive,inactive,inactive,inactive,inactive,inactive,inactive,,inactive,,
CC(=O)OCCc1ccccc1,inactive,,inactive,,inactive,inactive,inactive,inactive,inactive,inactive,inactive,inactive,inactive,inactive,inactive,inactive,inactive,inactive,inactive,inactive
SC1CCCC1,inactive,inactive,inactive,inactive,inactive,inactive,inactive,inactive,inactive,inactive,,inactive,inactive,inactive,inactive,inactive,,inactive,,
c1ccc(-c2nc[nH]c2-c2ccccc2)cc1,inactive,inactive,inactive,inactive,,inactive,,inactive,inactive,inactive,,inactive,inactive,inactive,inactive,inactive,,,,
